# Assay outcomes deposited in PubChem by several laboratories.
# Shn3 3UTR inh – reduces Shn3 3'UTR luciferase signal in osteoblasts | AID 588674 | 360,000 compounds, 0.52% hits | inhibition, % at 12.5 µM | Clone20 osteoblast Shn3 3'UTR firefly luciferase, 24 h;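 active = mean inhibition of at least 75% with every replicate also reaching 75%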;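 note: 0% = median of neutral control wells and 100% = pilot-screen positive control compound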
# TWEAK Fn14 block – inhibitors of TWEAK-Fn14 interaction signaling. TWEAK-stimulated Fn14 reporter cells, luciferase luminescence, 8 h. inhibition, % at 10 µM. 360,000 compounds, 2% hits; in the data active = inhibition above about 50%
# TROY signal inh – TROY signaling inhibition; Q293 LMP1-TROYcd NF-kB luciferase reporter, 4 h; inhibition, % at 10 µM; AID 1347056; 360,000 compounds, 0.98% hits;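 active = compounds whose plate-normalised and pattern-corrected inhibition of the luciferase reporter signal at the single screening dose is 50% or more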
# HIF-2a inh – blocks HIF-2a reporter activity; 360,000 compounds, 0.72% hits; 786-0 RCC cells HIF-2a reporter, luciferase luminescence, overnight; inhibition, % at 18.8 µM;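 active = inhibition of the luminescence signal of 40% or more relative to plate controls, in a single-dose primary screen at 18.75 µM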
# LMP1 NFkB inh – inhibitors of Epstein-Barr LMP1-induced NF-kappaB reporter; LMP1-induced NF-kappaB luciferase reporter cells, luminescence; inhibition, % at 12.5 µM; 350,000 compounds, 0.69% hits; AID 504558; in the data active = inhibition above about 41%;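 note: 0% = neutral control wells and 100% = reference inhibitor control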
# TRPM1 prom inh – reduces MITF-dependent TRPM1 promoter luciferase signal. 330,000 compounds, 0.83% hits. AID 488899. inhibition, % at 12.5 µM. SK-MEL-5 TRPM1 promoter luciferase, 24 h;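 active = mean inhibition across replicates of 60% or more, whatever share of single replicates reaches that level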
# Mdm2-MdmX confirm – Mdm2/MdmX (human) interaction inhibition, confirmed | shares compounds with HIF-2a inh | SaOS-2 split-luciferase Mdm2/MdmX complementation, luminescence | inhibition, % at 8 µM | 740 compounds, 99% hits;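 active = mean inhibition of the luminescence signal across two replicates at or above 26 percent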
# HIF-2a inh conf – confirmation of HIF-2a inhibitors; 786-0 RCC cells, HIF-2a luciferase reporter luminescence, overnight; 1,800 compounds, 56% hits; shares compounds with HIF-2a inh; inhibition, % at 18.8 µM; AID 651580;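 active = mean inhibition across four replicates of at least 40 percent at the single tested concentration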
# HIF-1a cs – HIF-1a inhibition counter-screen for HIF-2a hits. shares compounds with HIF-2a inh. MiaPaCa-2 HIF-1a luciferase reporter, desferoxamine, overnight. inhibition, % at 18.8 µM. 1,800 compounds, 72% hits;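 active = mean inhibition of the reporter signal across four replicates at the single tested dose of 50% or more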
# Numbers without * were called inactive; ? = inconclusive; nt = no result shown. This is a sample that favours compounds with a hit; in the whole collection about 3.4% have one here.
SMILES,Shn3 3UTR inh,TWEAK Fn14 block,TROY signal inh,HIF-2a inh,LMP1 NFkB inh,TRPM1 prom inh,HIF-2a inh conf,HIF-1a cs,others
COc1ccc(CSc2nnc3[nH]c(=O)cc(N)n23)cc1,-4,-8,13,0,2,-3,nt,nt,
CC1=CC(C)(C)Nc2ccc(OC(=O)c3ccco3)cc21,9,88*,38,81*,-36,8,83*,92*,
CCc1cccc(CC)c1NC(=O)/C(C#N)=C/c1ccccc1C(F)(F)F,-16,83*,42,92*,3,89*,97*,102*,
CCN(Cc1ccc(Br)s1)C(=O)CSc1nnc(C2CC2)n1C1CC1,0,-7,-1,5,0,nt,nt,nt,
Cc1ccc(-c2cnc3c(Nc4cccc(OC(F)(F)C(F)F)c4)nccn23)cc1,-18,4,-8,-157,nt,nt,nt,nt,
CC(C)(C)c1ccc(C(=O)NCCCN2CCN(CCCNC(=O)c3ccc(C(C)(C)C)cc3)CC2)cc1,83,-22,28,73*,-4,90*,nt,nt,Mdm2-MdmX confirm=102*
COc1cc(/C=C/C(=O)N2CCC=CC2=O)cc(OC)c1OC,38,92*,40,94*,22,92*,83*,103*,
O=C(Cn1cnc2c(nnn2Cc2ccc(Cl)cc2)c1=O)N1CCN(c2ccccc2)CC1,27,23,15,15,7,nt,nt,nt,
Nc1ccc(-c2nnn(CC(=O)N3CCCCC3)n2)cc1,1,14,1,49*,-12,-1,48*,18,
CCOC(=O)[C@]12CCCC=C1N(Cc1ccccc1)C(=O)[C@H](CC(=O)N1CCCC1)C2,nt,nt,nt,4,nt,nt,nt,nt,
O=[N+]([O-])c1c(Nc2ccccc2O)cc(Cl)c2nonc12,97*,27,64*,95*,79*,106*,98*,99*,Mdm2-MdmX confirm=103*
COc1ccc(C)c2sc(N(CCCN(C)C)C(=O)c3ccc(S(=O)(=O)N4CCc5ccccc5C4)cc3)nc12,92*,-168,38,85*,-9,96*,29,97*,
COc1ccc(-c2cc(-c3ccccc3)c(C#N)c(S(C)(=O)=O)n2)cc1,-39,-141,-59,88*,0,19,14,85*,
CC(=N)c1c(O)cc(C)oc1=O,7,6,8,11,3,4,nt,nt,
O=c1[nH]c2ccc(Br)cc2c(=O)o1,-12,8,1,44*,-5,nt,45*,8,
O=C(Cc1ccc(NC(=O)C2CCN(C(=O)C3CC3)CC2)cc1)Nc1cccc(C(=O)N2CCCCC2)c1,-7,-36,18,10,-4,-9,nt,nt,
COc1ccc(OC)c2sc(N(CCN(C)C)C(=O)/C=C/c3cccs3)nc12,?,-45,-23,78*,3,67*,18,72*,
OCCC1CN(Cc2ccc(-n3cccn3)cc2)CCN1Cc1ccccc1 (stereo not drawn),2,27,-19,15,1,6,nt,nt,
COc1cc(C=CC(=O)c2cc(OC)c(OC)c(OC)c2)cc(OC)c1OC,62,65*,-7,59*,20,67*,89*,105*,
NC(=O)c1nsc(C(=O)N(c2ccccc2)C(C(=O)NC2CCCCC2)c2ccc(O)cc2)c1N (stereo not drawn),6,-24,-16,-1,6,-13,nt,nt,
Cc1cccc(NS(=O)(=O)c2ccc(-n3cccn3)cc2)c1C,36,13,10,11,8,15,nt,nt,
CC(=O)Nc1ccc(S(=O)(=O)NCCC(=O)Nc2cc(C)ccn2)cc1,-8,0,21,-18,-10,1,nt,nt,
COc1cc(C)c2sc3ccccc3c(=O)c2c1NCCN(C)C,3,-103,-71,-34,-4,nt,nt,nt,
Nc1c(C(=O)Nc2ccc(S(=O)(=O)N3CCCC3)cc2)sc2nc3cc4c(cc3cc12)CCC4,34,8,0,-154,-13,-15,nt,nt,
CC1=C(C(=O)Nc2ccc([N+](=O)[O-])cc2)C(c2cccc(C(F)(F)F)c2)NC(=S)N1c1ccccc1 (stereo not drawn),38,24,25,56*,-3,2,-44,60*,
SMILES,Shn3 3UTR inh,TWEAK Fn14 block,TROY signal inh,HIF-2a inh,LMP1 NFkB inh,TRPM1 prom inh,HIF-2a inh conf,HIF-1a cs,others
O=C(COC(=O)c1ccc(NS(=O)(=O)c2ccc(F)c(F)c2)cc1)NCC1CCCO1 (stereo not drawn),-9,-9,-4,45*,1,-1,-9,13,
O=C1C(Cl)=C(Nc2ccc(O)cc2)C(=O)c2ccccc21,92*,9,64*,94*,61*,97*,nt,nt,Mdm2-MdmX confirm=103*
COc1ccc2[nH]c(C(=O)Nc3ccc4c(c3)OCO4)cc2c1,-33,-4,-26,-323,nt,nt,nt,nt,
COc1ccc(-c2cnc3c(NC(C)=O)cc(-c4ccc(C(=O)N5CCOCC5)cc4)cn23)cc1OC,5,-26,9,41*,nt,nt,22,31,
COc1cccc2nc3c(C(=O)NCCN(C)C)cccc3cc12,70,-74,-93,43*,0,77*,31,105*,
CC(C)Oc1ccc(CSc2ncn[nH]2)cc1,-38,-16,-19,-127,-15,-36,nt,nt,
C[C@@H](NCCc1ccc(O)cc1)[C@@H](O)c1ccc(O)cc1,8,-36,21,23,9,-10,nt,nt,
COc1ccc(CNCc2cn(-c3cccc(F)c3)nc2-c2ccc(C)o2)cc1,-20,-26,9,-103,6,-19,nt,nt,
O=[N+]([O-])c1cc(Cl)cc(/C=N\Nc2ccccn2)c1O,89*,-3,-12,8,31,58,nt,nt,Mdm2-MdmX confirm=88*
COc1ccc(OC)c2sc(NC(=O)CCS(=O)(=O)c3ccccc3)nc12,17,20,-9,90*,7,nt,-31,56*,
Cc1ccnc(N/C=C(/NC(=O)c2ccccc2)C(=O)N/N=C\c2ccc(F)cc2)n1,94*,101*,80*,66*,58*,41,69*,88*,
O=[N+]([O-])c1ccc(/C=N/Nc2nc(-c3ccccc3)c3cc(Br)ccc3n2)o1,13,35,-20,5,17,8,nt,nt,
